Our source for the sensor-assay potency score (higher = more potent) values is the OligoGym collection.
Further: reference of the scale not given here.

The target of this experiment is C5AR1. Description: pooled miR-30 sensor sort-seq; sequence = guide strand. The settings on record: shRNA.
With TTCAGTCAACACGTTCCGGAGG, the sensor-assay potency score (higher = more potent) was -1.26. The sequence TTCTACTTGTCTGTATTCTGAG yielded a sensor-assay potency score (higher = more potent) of 0.386. TTGAGGTCCAGGGTATCCTTGT yielded a sensor-assay potency score (higher = more potent) of -0.809. Next, TAAACACCAGCAGAAAGCGGTC: -1.02.

As to TACTTGTCTGTATTCTGAGTTC, the sensor-assay potency score (higher = more potent) was -0.656. Take TAACTCACTTACAAGAGCTTAG: the sensor-assay potency score (higher = more potent) is -0.132. Sequence TGATGCTGTACAATGGACGTGA returned a sensor-assay potency score (higher = more potent) of 0.655. As to TTTGTCGTGGCTGTAGTCCACG, the sensor-assay potency score (higher = more potent) was -0.519.

The sequence TTTTAAGCGAGAATCTTTCTAC had a sensor-assay potency score (higher = more potent) of 0.0632.

In turn, TTATTCAGCAGCAGGAAGGTGG yielded a sensor-assay potency score (higher = more potent) of -0.586. Consider ATAGTGTCCACTGTGGAGCGCG, for which the sensor-assay potency score (higher = more potent) was -0.598. With TCTACTTGTCTGTATTCTGAGT, the sensor-assay potency score (higher = more potent) was -0.792. Next, TTAAACACCAGCAGAAAGCGGT: -0.159; TGAAAGTGTAACAAATCGTGAG: 0.282.

TTCAGCAGCAGGAAGGTGGGTG showed a sensor-assay potency score (higher = more potent) of 0.301.
